Source: PubChem
PRMT1 inh = inhibitors of human PRMT1 | Q99873 | recombinant PRMT1, activity-based probe fluorescence polarization | inhibition, % at 2.79 µM | 370,000 compounds, 1.3% hits | AID 652257;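 active = inhibition above about 21% made by adding two undisclosed values, limit read from the data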
TLR4 MyD88 comp = TLR4-MyD88 interaction inhibition in cells | HeLa CL3-4 TLR4/MyD88 BLA complementation, FRET ratio | inhibition, % at 8.4 µM | AID 861 | 200,000 compounds, 0.18% hits | O00206+Q99836; in the data active = inhibition above about 25%;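 note: 0% = vehicle and 100% = reference inhibitor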
Granule exo inh = blocks lytic granule exocytosis. 360,000 compounds, 0.66% hits. AID 651702. inhibition, % at 10 µM. TALL-104 LAMP-1 surface exposure, flow cytometry; cells stimulated with thapsigargin and PMA;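 active = inhibition above about 55%, limit read from the data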
ABHD5 PLIN5 PPI = ABHD5-PLIN5 protein interaction inhibition; Split G. princeps luciferase complementation, luminescence, 4 h; AID 602281; 360,000 compounds, 0.78% hits; inhibition, % at 4 µM;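 active = inhibition above the mean inhibition across every tested compound plus 3 SD, cut at about 22% in these data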;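 note: 0% = DMSO only wells and the 100% control is not disclosed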
NOD2 RIPK2 PPI = NOD2-RIPK2 protein interaction inhibition | 360,000 compounds, 0.38% hits | inhibition, % at 4.98 µM | CHO BLA complementation NOD2-RIPK2, CCF4 ratio; in the data active = inhibition above about 21%;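 note: 0% = vehicle only and 100% = reference blocker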
Target sequence (O43353 whole entry, looked up): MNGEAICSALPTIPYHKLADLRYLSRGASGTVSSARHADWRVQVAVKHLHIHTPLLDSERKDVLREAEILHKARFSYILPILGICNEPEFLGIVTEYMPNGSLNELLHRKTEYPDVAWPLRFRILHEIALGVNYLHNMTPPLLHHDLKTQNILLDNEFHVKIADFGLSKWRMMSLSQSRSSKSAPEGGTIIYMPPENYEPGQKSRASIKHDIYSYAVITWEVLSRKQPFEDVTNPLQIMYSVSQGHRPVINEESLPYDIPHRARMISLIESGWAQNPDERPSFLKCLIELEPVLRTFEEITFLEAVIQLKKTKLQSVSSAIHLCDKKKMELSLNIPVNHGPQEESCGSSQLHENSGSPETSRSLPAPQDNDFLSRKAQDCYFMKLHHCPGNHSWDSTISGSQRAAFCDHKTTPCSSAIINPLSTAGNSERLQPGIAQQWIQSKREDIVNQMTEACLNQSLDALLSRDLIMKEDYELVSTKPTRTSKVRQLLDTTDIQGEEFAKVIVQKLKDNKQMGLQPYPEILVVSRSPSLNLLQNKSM
TLR9-MyD88 inh = TLR9-MyD88 interaction inhibition. Q9NR96+Q99836. inhibition, % at 4.98 µM. 340,000 compounds, 0.21% hits. CHO BLA complementation TLR9-MyD88, CCF4 FRET ratio;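 active = inhibition above the mean over all tested compounds plus 3 SD, cut at about 21% in these data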;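 note: 0% = DMSO only wells and 100% = clavulanate BLA inhibitor control wells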
PRMT1 confirm = confirmation of human PRMT1 inhibitors; shares compounds with PRMT1 inh; recombinant His-PRMT1, activity-based probe fluorescence polarization; inhibition, % at 2.79 µM; 3,300 compounds, 42% hits; AID 687036;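 active = mean inhibition across replicates above the hit cutoff derived for the earlier primary screen, cut at about 22% in these data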
Starred values were filed as active, the others as inactive; ? = inconclusive; . = no result shown. This is a sample that favours compounds with a hit; in the whole collection about 2.6% have one here.

SMILES	PRMT1 inh	TLR4 MyD88 comp	Granule exo inh	ABHD5 PLIN5 PPI	NOD2 RIPK2 PPI	TLR9-MyD88 inh	PRMT1 confirm
Cn1c(=O)c2c(ncn2CC(=O)Nc2nccs2)n(C)c1=O	-6.5	.	-2.7	0.4	-9.0	3.4	.
COc1cccc(Nc2nc3ccc(OC)cc3s2)c1	-3.0	4.8	0.0	2.0	2.4	4.8	.
CCOC(=O)c1c(C)[nH]c(O)c1C=Nc1ccc(C(F)(F)F)cc1	28.8*	5.6	-2.2	-12.3	-0.8	5.7	14.4
S=C(NCc1ccccc1)NNc1nc2ccccc2[nH]1	39.4*	-5.5	8.6	-13.2	1.3	9.5	67.0*
CC1CC2=C(NC(=S)NC2c2ccc(F)cc2)/C(=C/c2ccc(F)cc2)C1 (stereo not given)	48.7*	-10.5	0.8	-6.1	-14.6	-14.1	21.6*
Cc1ccc(NC(=O)CSc2sc3c(O)cc(=O)[nH]c3c2C#N)c(F)c1	12.4	.	5.3	2.0	-8.6	4.7	.
CCc1nc2sc(C#N)c(N)c2c2c1CCCC2	2.7	0.2	1.7	-8.6	-11.9	-7.6	.
Fc1cccc(/C=C2\CCCC3=C2NC(=S)NC3c2cccc(F)c2)c1 (stereo not given)	64.0*	.	1.1	-8.2	-3.2	-4.7	18.1
CN(Cc1c(F)cccc1Cl)C(=O)c1ccc(NC(=O)CC2SC(N3CCCC3)=NC2=O)cc1 (stereo not given)	101.3*	.	5.7	4.8	-2.4	-5.2	2.5
CCOC(=O)CC[C@H]1CC[C@]2(CCCN(S(C)(=O)=O)C2)O1	-5.3	.	.	.	.	.	.
O=C(c1cccs1)N1CCN(Cc2nc(-c3ccccc3)no2)CC1	-2.2	.	-6.5	-9.1	2.2	1.4	.
CCOC(=O)C1=C(N)n2c(s/c(=C/c3ccco3)c2=O)=C(C(=O)OC)C1c1ccco1 (stereo not given)	35.9*	-9.9	-0.6	8.8	14.7	2.4	-0.7
COc1ccc(CNC(=O)CCCOc2cc(=O)n(C)c3ccccc23)cc1	-0.6	10.0	-0.7	1.0	1.9	5.7	.
O=C(CC(c1ccco1)S(=O)(=O)c1ccccc1)c1ccc(F)cc1 (stereo not given)	28.5*	1.3	-1.2	19.5	-1.7	0.3	22.3*
O=C(CSCC(=O)c1ccc([N+](=O)[O-])cc1)c1ccc([N+](=O)[O-])cc1	.	.	-5.1	-8.7	8.6	.	.
COCCn1c(SCCN2CCOCC2)nc2c1c(=O)[nH]c(=O)n2C	37.8*	9.3	-2.0	-2.4	6.1	-8.8	40.0*
Cc1ccc(NC(=O)CC2SC3=NCCN3C2=O)cc1 (stereo not given)	94.1*	-7.2	1.8	22.9*	14.6	5.8	8.8
NC(=O)c1ccc(NC(=O)CSc2nnc(-c3ccccc3)n2-c2ccccc2)cc1	-3.6	.	.	.	.	.	.
CC(=O)Oc1ccc(C(=O)O)c(OC(C)=O)c1	-1.4	.	-5.1	-1.2	-6.6	2.2	.
CN(Cc1ccccc1F)C(=O)c1sccc1-c1ccccc1	2.8	.	4.7	-1.5	-5.3	-6.2	.
COc1ccc(C2(C)NC(=O)N(CC(=O)c3cc(C)n(C4CC4)c3C)C2=O)cc1 (stereo not given)	-4.1	.	2.6	-2.3	-4.2	-11.0	.
COc1ccc(CN2C(=O)c3cccnc3C2=O)cc1S(=O)(=O)NCc1ccc(C)o1	41.2*	.	-1.9	9.9	0.2	-6.8	-1.3
C/C(N)=C(/C#N)C(=O)CSc1nc2ccc(C)cc2[nH]1	26.3*	6.5	1.4	6.3	-8.8	-3.8	4.5
O=C(CSc1nc2nc(-c3cccs3)cc(C(F)(F)F)c2c(=O)[nH]1)C(F)(F)F	57.9*	.	?	-17.5	-5.3	-9.4	84.2*
CCCc1[nH]n(-c2ccc(F)cc2)c(=O)c1C=NCC1CCCO1 (stereo not given)	-2.1	-4.9	3.0	8.6	-6.9	0.3	.
SMILES	PRMT1 inh	TLR4 MyD88 comp	Granule exo inh	ABHD5 PLIN5 PPI	NOD2 RIPK2 PPI	TLR9-MyD88 inh	PRMT1 confirm
COC(=O)c1cc2c(c3c4cc(OC)ccc4n(S(=O)(=O)c4ccc(C)cc4)c13)C(=O)N(C)C2	-4.1	.	.	.	.	.	.
CN(C(=O)COC(=O)c1cc2ccccc2oc1=O)C1CCCCC1	26.6*	.	0.0	15.0	1.6	-5.4	3.5
O=[N+]([O-])c1ccc(Nc2c3ccccc3nc3ccccc23)cc1	1.0	14.3	10.8	-8.4	-15.3	-12.2	.
CC1CCCCC1NC(=O)c1cc(Cl)nc2ccccc12 (stereo not given)	0.8	.	3.6	-1.4	-10.3	-12.9	.
CC1(C(=O)NCc2ccccc2)CSCC(=O)N1Cc1cccc(F)c1 (stereo not given)	-2.1	.	2.2	0.3	-6.7	.	.
COc1cccc(C(=O)N2CCC[C@@H]2C(=O)N2CCC[C@@H]2C(=O)NCc2ccccc2)c1	-4.7	.	.	.	.	.	.
O=C(CCCSc1ccc(Cl)cc1)Nc1cc(S(=O)(=O)N2CCOCC2)ccc1O	48.7*	.	-1.6	-17.2	0.5	10.0	21.8*
COc1cccc(CNC(=O)C2C3C=CC4(CN(Cc5ccccc5)C(=O)C24)O3)c1OC (stereo not given)	-1.4	.	.	.	.	.	.
CC(C)Cn1c(-c2ccc(Br)cc2)c[nH]c1=S	41.0*	-1.1	-1.3	-21.6	6.0	2.5	20.6
CCOc1ccc(OCC(=O)OCC(=O)NNC(=O)c2ccc([N+](=O)[O-])cc2)cc1	0.9	.	0.5	0.3	-7.7	-12.9	.
O=C(NCc1cccs1)C1CCCN(S(=O)(=O)c2cccc3ccccc23)C1 (stereo not given)	-2.2	.	.	.	.	.	.
Cc1nnc(SCC2=C(C(=O)O)N3C(=O)C(NC(=O)c4cc(F)c(F)cc4Cl)C3SC2)s1 (stereo not given)	33.9*	-2.8	5.8	3.9	-13.7	-8.8	16.5
O=C(O)c1cc(-c2ccc(/C=C3\NC(=O)N(c4ccc(Cl)cc4)C3=O)o2)ccc1Cl	26.6*	-1.0	3.7	6.0	-14.4	-1.2	21.7*
COc1ccc(Cc2c(-c3ccco3)nc3ccc(Br)cn23)c(C)c1	30.9*	.	41.4	42.6*	-6.5	.	20.0
Cc1ccc(-c2cc(C(=O)N/N=C/c3ccccc3O)n[nH]2)o1	-1.6	.	44.2	10.7	-2.3	1.4	.
CC(=O)[C@@]1(O)Cc2c(O)c3c(c(O)c2[C@H](O[C@H]2C[C@H](N)[C@H](O)[C@H](C)O2)C1)C(=O)c1ccccc1C3=O	169.5*	.	-6.2	-9.5	15.0	.	153.1*
S=C1NC2=C(CCC/C2=C\c2ccccc2)C(c2ccccc2)N1 (stereo not given)	42.7*	-12.8	-4.5	-5.8	0.8	-5.1	31.7*
S=C1NC2=C(CCC/C2=C\c2ccc(Cl)cc2)C(c2ccc(Cl)cc2)N1 (stereo not given)	27.4*	.	7.9	-9.1	-1.5	-11.3	15.0
COCCN(C(=O)CSc1nnc(-c2ccccc2C)n1C)c1c(N)n(Cc2ccccc2)c(=O)[nH]c1=O	27.5*	-21.4	-1.3	0.8	-12.7	3.8	33.4*
CCN(CC(=O)Nc1c(F)cccc1F)C(=O)c1ccc(NC(=O)CC2SC(N3CCCC3)=NC2=O)cc1 (stereo not given)	-5.8	.	0.7	6.8	-7.8	-5.0	.
